# Assay results from PubChem BioAssay AID1159580 (chemical genetic matrix, 2015).
# Where “and” joins values, the source holds several entries; their conditions need not be identical. Equal entries are not always repeated. Hit rate of the full screen: of about 5,500 compounds, about 2,000 (36%) were called active. Inconclusive results (about 18%) are left out. This is one part of the list. Values without a mark were called inactive. Cut-off read from the data, not from the text of the source: active = normalized growth mostly below about 0.91 (no sharp cut-off); inconclusive = no clear call, values can overlap the other calls; inactive = mostly above about 0.92.
# Assay: chemical genetic growth profiling, strain panel (AID 1159580);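 note: tested at 20 µM; growth read once vehicle control cultures reached saturation at 30 °C; 1 = growth at the plate median or of vehicle wells; lower values mean less growth of the strain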
# Settings: growth OD
compound,measurement,setting,value
CNCCC=C1c2ccccc2CCc2ccccc21,normalized growth,"S. cerevisiae deletion strains, locus YJR075W, strain HOC1, stronger effect = lower value",1.02 and 0.976
same,normalized growth,"S. cerevisiae deletion strains, locus YKL009W, strain mrt4, stronger effect = lower value",1.01
same,normalized growth,"S. cerevisiae deletion strains, locus YKL068W, stronger effect = lower value",1
same,normalized growth,"S. cerevisiae deletion strains, locus YKL085W, strain MDH1 (second series), stronger effect = lower value",1
same,normalized growth,"S. cerevisiae deletion strains, locus YKL085W, strain MDH1, stronger effect = lower value",1
same,normalized growth,"S. cerevisiae deletion strains, locus YKL160W, strain elf1, stronger effect = lower value",0.943
same,normalized growth,"S. cerevisiae deletion strains, locus YKL190W, strain CNB1, stronger effect = lower value",1.01
same,normalized growth,"S. cerevisiae deletion strains, locus YKR001C, strain vps1, stronger effect = lower value",1.06
same,normalized growth,"S. cerevisiae deletion strains, locus YKR026C, strain gcn3, stronger effect = lower value",0.975
same,normalized growth,"S. cerevisiae deletion strains, locus YKR091W, strain srl3, stronger effect = lower value",0.973
same,normalized growth,"S. cerevisiae deletion strains, locus YLL001W, strain dnm1, stronger effect = lower value",0.988
same,normalized growth,"S. cerevisiae deletion strains, locus YLL026W, stronger effect = lower value",0.978
same,normalized growth,"S. cerevisiae deletion strains, locus YLL041C, strain sdh2, stronger effect = lower value",0.985
same,normalized growth,"S. cerevisiae deletion strains, locus YLR027C, strain aat2, stronger effect = lower value",0.967
same,normalized growth,"S. cerevisiae deletion strains, locus YLR039C, strain RIC1, stronger effect = lower value",1.1
same,normalized growth,"S. cerevisiae deletion strains, locus YLR058C, strain SHM2, stronger effect = lower value",1.02
same,normalized growth,"S. cerevisiae deletion strains, locus YLR102C, strain apc9, stronger effect = lower value",1.01
same,normalized growth,"S. cerevisiae deletion strains, locus YLR113W, strain HOG1, stronger effect = lower value",1
same,normalized growth,"S. cerevisiae deletion strains, locus YLR221C, strain rsa3, stronger effect = lower value",0.991
same,normalized growth,"S. cerevisiae deletion strains, locus YLR258W, strain gsy2, stronger effect = lower value",0.957
same,normalized growth,"S. cerevisiae deletion strains, locus YLR262C, strain YPT6 (second series), stronger effect = lower value",1.01
same,normalized growth,"S. cerevisiae deletion strains, locus YLR262C, strain YPT6, stronger effect = lower value",1.13
same,normalized growth,"S. cerevisiae deletion strains, locus YLR268W, strain sec22, stronger effect = lower value",1.08
same,normalized growth,"S. cerevisiae deletion strains, locus YLR320W, strain mms22, stronger effect = lower value",0.967
same,normalized growth,"S. cerevisiae deletion strains, locus YLR330W, strain CHS5, stronger effect = lower value",1.01
same,normalized growth,"S. cerevisiae deletion strains, locus YLR342W, strain FKS1 (second series), stronger effect = lower value",0.977
same,normalized growth,"S. cerevisiae deletion strains, locus YLR342W, strain FKS1, stronger effect = lower value",0.91
same,normalized growth,"S. cerevisiae deletion strains, locus YLR357W, strain rsc2, stronger effect = lower value",0.956
same,normalized growth,"S. cerevisiae deletion strains, locus YLR370C, strain arc18, stronger effect = lower value",0.975
same,normalized growth,"S. cerevisiae deletion strains, locus YLR371W, strain rom2, stronger effect = lower value",1.02
same,normalized growth,"S. cerevisiae deletion strains, locus YLR384C, strain iki3, stronger effect = lower value",0.979
same,normalized growth,"S. cerevisiae deletion strains, locus YLR418C, strain cdc73, stronger effect = lower value",1.01
same,normalized growth,"S. cerevisiae deletion strains, locus YML016C, strain PPZ1, stronger effect = lower value",1.01
same,normalized growth,"S. cerevisiae deletion strains, locus YML032C, strain rad52, stronger effect = lower value",1.06
same,normalized growth,"S. cerevisiae deletion strains, locus YML120C, strain ndi1, stronger effect = lower value",0.986
same,normalized growth,"S. cerevisiae deletion strains, locus YML124C, strain tub3, stronger effect = lower value",1.01
same,normalized growth,"S. cerevisiae deletion strains, locus YMR058W, strain fet3, stronger effect = lower value",0.964
same,normalized growth,"S. cerevisiae deletion strains, locus YMR078C, strain ctf18, stronger effect = lower value",1.02
same,normalized growth,"S. cerevisiae deletion strains, locus YMR125W, strain sto1, stronger effect = lower value",0.933
same,normalized growth,"S. cerevisiae deletion strains, locus YMR129W, stronger effect = lower value",0.976
same,normalized growth,"S. cerevisiae deletion strains, locus YMR205C, strain PFK2, stronger effect = lower value",0.98
same,normalized growth,"S. cerevisiae deletion strains, locus YMR223W, strain ubp8, stronger effect = lower value",0.989
same,normalized growth,"S. cerevisiae deletion strains, locus YMR231W, strain pep5, stronger effect = lower value",0.974
same,normalized growth,"S. cerevisiae deletion strains, locus YMR263W, strain SAP30, stronger effect = lower value",1.01
same,normalized growth,"S. cerevisiae deletion strains, locus YMR307W, strain GAS1, stronger effect = lower value",1.02
same,normalized growth,"S. cerevisiae deletion strains, locus YNL067W, strain RPL9B, stronger effect = lower value",1.02
same,normalized growth,"S. cerevisiae deletion strains, locus YNL071W, strain lat1, stronger effect = lower value",0.987
same,normalized growth,"S. cerevisiae deletion strains, locus YNL128W, strain TEP1, stronger effect = lower value",1.01 and 1.07
same,normalized growth,"S. cerevisiae deletion strains, locus YNL153C, strain GIM3, stronger effect = lower value",1.02 and 0.984
same,normalized growth,"S. cerevisiae deletion strains, locus YNL175C, strain NOP13, stronger effect = lower value",1
same,normalized growth,"S. cerevisiae deletion strains, locus YNL183C, strain NPR1, stronger effect = lower value",0.938
same,normalized growth,"S. cerevisiae deletion strains, locus YNL197C, strain WHI3, stronger effect = lower value",1.01
same,normalized growth,"S. cerevisiae deletion strains, locus YNL209W, strain ssb2, stronger effect = lower value",0.984
same,normalized growth,"S. cerevisiae deletion strains, locus YNL224C, strain SQS1, stronger effect = lower value",1.02
same,normalized growth,"S. cerevisiae deletion strains, locus YNL233W, strain BNI4, stronger effect = lower value",1.01
same,normalized growth,"S. cerevisiae deletion strains, locus YNL248C, strain rpa49, stronger effect = lower value",0.952
same,normalized growth,"S. cerevisiae deletion strains, locus YNL250W, strain rad50, stronger effect = lower value",1.01
same,normalized growth,"S. cerevisiae deletion strains, locus YNL271C, strain bni1, stronger effect = lower value",1.01
same,normalized growth,"S. cerevisiae deletion strains, locus YNL298W, strain CLA4, stronger effect = lower value",1.02
same,normalized growth,"S. cerevisiae deletion strains, locus YNL307C, strain MCK1, stronger effect = lower value",1.01
same,normalized growth,"S. cerevisiae deletion strains, locus YNL322C, strain KRE1 (second series), stronger effect = lower value",0.98
same,normalized growth,"S. cerevisiae deletion strains, locus YNL322C, strain KRE1, stronger effect = lower value",1.01 and 0.982
same,normalized growth,"S. cerevisiae deletion strains, locus YNR049C, strain mso1, stronger effect = lower value",0.98
same,normalized growth,"S. cerevisiae deletion strains, locus YNR052C, strain pop2, stronger effect = lower value",1.02
same,normalized growth,"S. cerevisiae deletion strains, locus YOL006C, strain TOP1, stronger effect = lower value",0.969
same,normalized growth,"S. cerevisiae deletion strains, locus YOL012C, strain htz1",0.912
same,normalized growth,"S. cerevisiae deletion strains, locus YOL147C, strain pex11, stronger effect = lower value",1.02
same,normalized growth,"S. cerevisiae deletion strains, locus YOR001W, strain rrp6, stronger effect = lower value",0.988
same,normalized growth,"S. cerevisiae deletion strains, locus YOR061W, strain CKA2, stronger effect = lower value",1.01
same,normalized growth,"S. cerevisiae deletion strains, locus YOR069W, strain VPS5, stronger effect = lower value",1.01
same,normalized growth,"S. cerevisiae deletion strains, locus YOR070C, strain gyp1, stronger effect = lower value",0.978
same,normalized growth,"S. cerevisiae deletion strains, locus YOR080W, strain dia2, stronger effect = lower value",0.967
same,normalized growth,"S. cerevisiae deletion strains, locus YOR083W, strain WHI5 (second series), stronger effect = lower value",1.01
same,normalized growth,"S. cerevisiae deletion strains, locus YOR083W, strain WHI5, stronger effect = lower value",0.898
same,normalized growth,"S. cerevisiae deletion strains, locus YOR106W, strain vam3, stronger effect = lower value",0.949
same,normalized growth,"S. cerevisiae deletion strains, locus YOR136W, strain idh2, stronger effect = lower value",1.01
same,normalized growth,"S. cerevisiae deletion strains, locus YOR144C, strain elg1, stronger effect = lower value",1.03
same,normalized growth,"S. cerevisiae deletion strains, locus YOR184W, strain ser1, stronger effect = lower value",1.04
same,normalized growth,"S. cerevisiae deletion strains, locus YOR231W, strain MKK1, stronger effect = lower value",1.01
same,normalized growth,"S. cerevisiae deletion strains, locus YOR265W, strain rbl2, stronger effect = lower value",0.989
same,normalized growth,"S. cerevisiae deletion strains, locus YOR270C, strain vph1, stronger effect = lower value",0.731 (active)
same,normalized growth,"S. cerevisiae deletion strains, locus YOR290C, strain snf2, stronger effect = lower value",0.928
same,normalized growth,"S. cerevisiae deletion strains, locus YOR316C, strain cot1, stronger effect = lower value",1.02
same,normalized growth,"S. cerevisiae deletion strains, locus YPL051W, strain arl3, stronger effect = lower value",0.956
same,normalized growth,"S. cerevisiae deletion strains, locus YPL055C, strain LGE1, stronger effect = lower value",1.05 and 0.967
same,normalized growth,"S. cerevisiae deletion strains, locus YPL078C, strain atp4, stronger effect = lower value",0.959
same,normalized growth,"S. cerevisiae deletion strains, locus YPL106C, strain sse1, stronger effect = lower value",0.983
same,normalized growth,"S. cerevisiae deletion strains, locus YPL240C, strain hsp82, stronger effect = lower value",1
same,normalized growth,"S. cerevisiae deletion strains, locus YPL241C, strain CIN2, stronger effect = lower value",1.01
same,normalized growth,"S. cerevisiae deletion strains, locus YPL256C, strain CLN2, stronger effect = lower value",0.962
same,normalized growth,"S. cerevisiae deletion strains, locus YPR119W, strain clb2, stronger effect = lower value",1.01
same,normalized growth,"S. cerevisiae deletion strains, locus YPR141C, strain kar3, stronger effect = lower value",1.01
same,normalized growth,"S. cerevisiae deletion strains, locus YPR163C, strain tif3, stronger effect = lower value",1.03
same,normalized growth,"S. cerevisiae deletion strains, locus YPR167C, strain met16, stronger effect = lower value",1.02
same,normalized growth,"S. cerevisiae deletion strains, strain wtn01, stronger effect = lower value",1.05
same,normalized growth,"S. cerevisiae strains, strain wild type, stronger effect = lower value",1.01
